Experimental data taken from PubChem BioAssay (NCATS).
Results filed as inconclusive are left out. Active and inactive are the calls of the source. Calls come from the whole dose curve; as a rule, active = well fitted inhibition curve with a large enough effect; inconclusive = small, poorly fitted or top-dose-only effect; inactive = flat fitted curve, though single readings scatter.

Columns and labels:
[1] = qHTS profiling for inhibitors of Plasmodium falciparum proliferation (AID 504749);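 note: 0% = DMSO vehicle and full inhibition = artemisinin control; nearly all actives have a fitted effect of over 60% in size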; details: P. falciparum in erythrocytes, SYBR Green DNA, 72 h
In short: (§1)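 Fluorescence of SYBR Green-bound parasite DNA, read at 485/535 nm, served as the growth measure. Infected erythrocytes were cultured with compound 72 h; artemisinin (0.29 uM) and DMSO wells defined the normalization range.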

3D7 = experiment: as above; details: P. falciparum in erythrocytes, SYBR Green DNA, 72 h; series mostly up to 28.7 µM
In short: as §1

7G8 = experiment: as above; details: P. falciparum in erythrocytes, SYBR Green DNA, 72 h; series mostly up to 28.7 µM
In short: as §1

AA1029 = experiment: as above; details: P. falciparum in erythrocytes, SYBR Green DNA, 72 h; series mostly up to 28.7 µM
In short: as §1

AS120 = experiment: as above; details: P. falciparum in erythrocytes, SYBR Green DNA, 72 h; series mostly up to 28.7 µM
In short: as §1

ATS189 = experiment: as above; details: P. falciparum in erythrocytes, SYBR Green DNA, 72 h; series mostly up to 28.7 µM
In short: as §1

ATS95 = experiment: as above; details: P. falciparum in erythrocytes, SYBR Green DNA, 72 h; series mostly up to 28.7 µM
In short: as §1

C2A = experiment: as above; details: P. falciparum in erythrocytes, SYBR Green DNA, 72 h; series mostly up to 28.7 µM
In short: as §1

CP185 = experiment: as above; details: P. falciparum in erythrocytes, SYBR Green DNA, 72 h; series mostly up to 28.7 µM
In short: as §1

CP191 = experiment: as above; details: P. falciparum in erythrocytes, SYBR Green DNA, 72 h; series mostly up to 28.7 µM
In short: as §1

CP192 = experiment: as above; details: P. falciparum in erythrocytes, SYBR Green DNA, 72 h; series mostly up to 28.7 µM
In short: as §1

CP194 = experiment: as above; details: P. falciparum in erythrocytes, SYBR Green DNA, 72 h; series mostly up to 28.7 µM
In short: as §1

CP201 = experiment: as above; details: P. falciparum in erythrocytes, SYBR Green DNA, 72 h; series mostly up to 28.7 µM
In short: as §1

CP203 = experiment: as above; details: P. falciparum in erythrocytes, SYBR Green DNA, 72 h; series mostly up to 28.7 µM
In short: as §1

CP211 = experiment: as above; details: P. falciparum in erythrocytes, SYBR Green DNA, 72 h; series mostly up to 28.7 µM
In short: as §1

CP215 = experiment: as above; details: P. falciparum in erythrocytes, SYBR Green DNA, 72 h; series mostly up to 28.7 µM
In short: as §1

[2] = at 28.7 µM (top of the series), parasite line A
[3] = at 28.7 µM (top of the series), parasite line B
[4] = at 12.8 µM (top of the series), parasite line A
[5] = at 12.8 µM (top of the series), parasite line B

CC(C)c1cc2c(cc1S(=O)(=O)O)[C@@]1(C)CCC[C@@](C)(C(=O)O)[C@@H]1CC2
inactive: activity, negative = inhibition [1, 2] 12.2% | activity, negative = inhibition [1, 3] -0.445% | Potency (3D7) | Potency (7G8) | Potency (AA1029) | Potency (AS120) | Potency (ATS189) | Potency (ATS95) | Potency (C2A) | Potency (CP185) | outcome (CP191) | outcome (CP192) | outcome (CP194) | outcome (CP201) | Potency (CP203) | outcome (CP211) | Potency (CP215)

COC(=O)c1ccc(O)cc1
inactive: activity, negative = inhibition [1, 2] 3.79% | activity, negative = inhibition [1, 3] 9.44% | Potency (3D7) | Potency (7G8) | Potency (AA1029) | Potency (AS120) | Potency (ATS189) | Potency (ATS95) | Potency (C2A) | Potency (CP185) | outcome (CP191) | outcome (CP192) | outcome (CP194) | outcome (CP201) | Potency (CP203) | outcome (CP211) | Potency (CP215)

COc1ccccc1OC(=O)Oc1ccccc1OC
inactive: activity, negative = inhibition [1, 2] -1.25% | activity, negative = inhibition [1, 3] 5.57% | Potency (3D7) | Potency (7G8) | Potency (AA1029) | Potency (AS120) | Potency (ATS189) | Potency (ATS95) | Potency (C2A) | Potency (CP185) | outcome (CP191) | outcome (CP192) | outcome (CP194) | outcome (CP201) | Potency (CP203) | outcome (CP211) | Potency (CP215)

Cc1c(Cn2ccnc2)c2ccccc2n1CCC(=O)O
inactive: activity, negative = inhibition [1, 2] 14.7% | activity, negative = inhibition [1, 3] 0.623% | Potency (3D7) | Potency (7G8) | Potency (AA1029) | Potency (AS120) | Potency (ATS189) | Potency (ATS95) | Potency (C2A) | Potency (CP185) | outcome (CP191) | outcome (CP192) | outcome (CP194) | outcome (CP201) | Potency (CP203) | outcome (CP211) | Potency (CP215)

O=C(O)Cc1cn(-c2ccccc2)nc1-c1ccc(Cl)cc1
inactive: activity, negative = inhibition [1, 2] 11.4% | activity, negative = inhibition [1, 3] 9.39% | Potency (3D7) | Potency (7G8) | Potency (AA1029) | Potency (AS120) | Potency (ATS189) | Potency (ATS95) | Potency (C2A) | Potency (CP185) | outcome (CP191) | outcome (CP192) | outcome (CP194) | outcome (CP201) | Potency (CP203) | outcome (CP211) | Potency (CP215)

CCOC(N)=O
inactive: activity, negative = inhibition [1, 2] 8.86% | activity, negative = inhibition [1, 3] 9.69% | Potency (3D7) | Potency (7G8) | Potency (AA1029) | Potency (AS120) | Potency (ATS189) | Potency (ATS95) | Potency (C2A) | Potency (CP185) | outcome (CP191) | outcome (CP192) | outcome (CP194) | outcome (CP201) | Potency (CP203) | outcome (CP211) | Potency (CP215)

CCCCCCCCCCCCCCCCC(C(=O)O)C(O)(CC(=O)O)C(=O)O (configuration not stated)
inactive: activity, negative = inhibition [1, 2] 13.1% | activity, negative = inhibition [1, 3] 1.49% | Potency (3D7) | Potency (7G8) | Potency (AA1029) | Potency (AS120) | Potency (ATS189) | Potency (ATS95) | Potency (C2A) | Potency (CP185) | outcome (CP191) | outcome (CP192) | outcome (CP194) | outcome (CP201) | Potency (CP203) | outcome (CP211) | Potency (CP215)

C[C@@H]1CCC[C@H](C)N1
inactive: activity, negative = inhibition [1, 4] 13.8% | activity, negative = inhibition [1, 5] -5.49% | Potency (3D7) | Potency (7G8) | Potency (AA1029) | Potency (AS120) | Potency (ATS189) | Potency (ATS95) | Potency (C2A) | Potency (CP185) | outcome (CP191) | outcome (CP192) | outcome (CP194) | outcome (CP201) | Potency (CP203) | outcome (CP211) | Potency (CP215)

Cn1c([N+](=O)[O-])cnc1COC(N)=O
inactive: activity, negative = inhibition [1, 2] 5.14% | activity, negative = inhibition [1, 3] 3.75% | Potency (3D7) | Potency (7G8) | Potency (AA1029) | Potency (AS120) | Potency (ATS189) | Potency (ATS95) | Potency (C2A) | Potency (CP185) | outcome (CP191) | outcome (CP192) | outcome (CP194) | outcome (CP201) | Potency (CP203) | outcome (CP211) | Potency (CP215)

CN1CCCN=C1COC(=O)C(O)(c1ccccc1)C1CCCCC1 (configuration not stated)
inactive: activity, negative = inhibition [1, 2] 2.78% | activity, negative = inhibition [1, 3] -4.74% | Potency (3D7) | Potency (7G8) | Potency (AA1029) | Potency (AS120) | Potency (ATS189) | Potency (ATS95) | Potency (C2A) | Potency (CP185) | outcome (CP191) | outcome (CP192) | outcome (CP194) | outcome (CP201) | Potency (CP203) | outcome (CP211) | Potency (CP215)

CC(C)(C)C(=O)OCOC(=O)[C@@H]1N2C(=O)[C@@H](NC(=O)[C@H](N)c3ccccc3)[C@H]2SC1(C)C
inactive: activity, negative = inhibition [1, 4] -1.26% | activity, negative = inhibition [1, 5] -15.3% | Potency (3D7) | Potency (7G8) | Potency (AA1029) | Potency (AS120) | Potency (ATS189) | Potency (ATS95) | Potency (C2A) | Potency (CP185) | outcome (CP191) | outcome (CP192) | outcome (CP194) | outcome (CP201) | Potency (CP203) | outcome (CP211) | Potency (CP215)

CCN(CC)CC1CCCCN1CC(=O)N1c2ccccc2C(=O)Nc2cccnc21 (configuration not stated)
inactive: activity, negative = inhibition [1, 2] 6.16% | activity, negative = inhibition [1, 3] 1.05% | Potency (3D7) | Potency (7G8) | Potency (AA1029) | Potency (AS120) | Potency (ATS189) | Potency (ATS95) | Potency (C2A) | Potency (CP185) | outcome (CP191) | outcome (CP192) | outcome (CP194) | outcome (CP201) | Potency (CP203) | Potency (CP215)

O=C(O)COC(=O)Cc1ccccc1Nc1c(Cl)cccc1Cl
inactive: activity, negative = inhibition [1, 4] -3.73% | activity, negative = inhibition [1, 5] 2.28% | Potency (3D7) | Potency (7G8) | Potency (AA1029) | Potency (AS120) | Potency (ATS189) | Potency (ATS95) | Potency (C2A) | Potency (CP185) | outcome (CP191) | outcome (CP192) | outcome (CP194) | outcome (CP201) | Potency (CP203) | outcome (CP211) | Potency (CP215)

CC(=O)NCc1c(I)c(NC(C)=O)c(I)c(C(=O)O)c1I
inactive: activity, negative = inhibition [1, 2] 10.9% | activity, negative = inhibition [1, 3] 6.96% | Potency (3D7) | Potency (7G8) | Potency (AA1029) | Potency (AS120) | Potency (ATS189) | Potency (ATS95) | Potency (C2A) | Potency (CP185) | outcome (CP191) | outcome (CP192) | outcome (CP194) | outcome (CP201) | Potency (CP203) | outcome (CP211) | Potency (CP215)
